Compound activity: PubChem BioAssay, several laboratories
Shown are actives, neighbours in structure and some others; about 1% of the full set was active somewhere.
Sa ugtP lethal: growth inhibition of ugtP-null S. aureus, primary screen, RN4220 ugtP deletion, OD600. AID 1259309, 2017. growth inhibition, % (concentration not given with the values). 330,000 compounds, 0.54% hits. 16 h; in the data active = growth inhibition above about 68%;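 also: plate controls were untreated wells for no effect and antibiotic for full effect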
SSB-PriA inh: inhibitors of Klebsiella pneumoniae PriA binding to SSB C-terminal tail, primary screen, biochemical, AlphaScreen; AlphaScreen SSBct-PriA binding, biotinylated peptide; inhibition, % at 33 µM; 430,000 compounds, 0.6% hits; AID 1272365, 2023; PriA–SSB C-terminal tail interaction (Klebsiella pneumoniae); in the data active = inhibition mostly above about 37%, no sharp cut-off; inactive = mostly below about 20%;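 also: plate controls were negative control peptide for no effect and reference peptide for full effect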
RN4220 kill: growth inhibition of S. aureus RN4220, primary screen, OD600; inhibition, % (no concentration beside the values); 330,000 compounds, 0.33% hits; 16 h; in the data active = inhibition above about 85%;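 also: plate controls were untreated cells for no effect and reference antibiotic for full effect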
* marks the source's active call; other numbers are inactive results; ! = not confirmed by another sample.

Results for CCN1c2ccccc2-c2nc(SCC(=O)Nc3ccccc3C(F)(F)F)ncc2S1(=O)=O ?
SSB-PriA inh: -19.0

Results for CCOc1ccc2nc(N(CCCn3ccnc3)C(=O)c3cccs3)sc2c1 ?
SSB-PriA inh: 40.0*

How did Cc1ccc(-n2ccnc2N2CCN(C(=O)COc3ccccc3)CC2)cc1 do in these assays?
SSB-PriA inh: 68.0

Results for CCc1cccc(C)c1NC(=S)NCc1ccc2[nH]c(C)cc2c1 ?
Sa ugtP lethal: -8.2; SSB-PriA inh: 42.1*; RN4220 kill: -7.2

What do the screens show for `CCOc1ccc2[nH]c3c(N4CCN(c5ccccn5)CC4)ncnc3c2c1`?
Sa ugtP lethal: -15.7; SSB-PriA inh: 39.4*; RN4220 kill: 1.9

How did CCOc1cc(C)ccc1S(=O)(=O)NCc1cccnc1 do in these assays?
SSB-PriA inh: 3.0

Results for Cc1nnsc1C(=O)NCC(O)c1ccc(C(F)(F)F)cc1 (stereo not drawn) ?
SSB-PriA inh: -10.0

Results for CCCCCCn1c(=O)c(C(=O)Nc2ncccc2C)c(O)c2ccccc21 ?
Sa ugtP lethal: 88.6*; SSB-PriA inh: -17.8; RN4220 kill: 65.5

Results for O=C(Nc1nc2ccccc2s1)c1ccc(S(=O)(=O)N2CCCC2)o1 ?
SSB-PriA inh: -11.0

How did CCN(CC)c1ccc(CNc2ccc(Br)cn2)cc1 do in these assays?
Sa ugtP lethal: 5.9; SSB-PriA inh: 10.1; RN4220 kill: -0.1

What do the screens show for `O=C1/C(=C/c2cccc(F)c2)Oc2c1ccc1c2CN(Cc2ccccn2)CO1`?
SSB-PriA inh: 97.0*

How did O=C(NCC1(c2ccsc2)CCCC1)c1cc2ccccc2[nH]1 do in these assays?
SSB-PriA inh: -26.0

How did O=C(NC(=S)Nc1ccc(S(=O)(=O)N2CCCCC2)cc1)c1ccc(Cl)cc1 do in these assays?
Sa ugtP lethal: 91.0*; SSB-PriA inh: -16.4; RN4220 kill: -9.9

Results for O=C(NCCCn1ccnc1)/C(=C\c1ccco1)NC(=O)c1ccco1 ?
Sa ugtP lethal: 1.3; SSB-PriA inh: -6.6; RN4220 kill: 1.1

How did C[C@@H]1C(=O)N2CCCc3cc(NC(=O)c4c(F)cccc4F)cc1c32 do in these assays?
SSB-PriA inh: -11.0

Results for Cc1occc1C(=O)Nc1nc(-c2ccccn2)cs1 ?
SSB-PriA inh: 111.5*

What do the screens show for `CC(=O)c1ccc(NC(=S)N2CCN(C(=S)Nc3ccc(C(C)=O)cc3)C(C)C2)cc1` (stereo not drawn)?
Sa ugtP lethal: 0.2; SSB-PriA inh: -6.0; RN4220 kill: -0.2

Results for COc1ccc(C(=O)NCc2nnc(SCC(=O)c3ccccc3)n2C2CCCCC2)cc1 ?
SSB-PriA inh: 5.0

Results for Cc1ccc2nc(-c3ccc(NC(=S)NC(=O)C(C)C)cc3)sc2c1 ?
Sa ugtP lethal: 0.0; SSB-PriA inh: 3.0; RN4220 kill: -4.2

What do the screens show for `CCc1nc(C)cn1S(=O)(=O)c1ccc([N+](=O)[O-])cc1`?
Sa ugtP lethal: 94.3*; SSB-PriA inh: -11.9; RN4220 kill: 97.4*

What do the screens show for `COc1cc([C@@H]2C3=C(OC(=N)C2C#N)c2ccccc2N(Cc2ccccc2F)S3(=O)=O)cc(OC)c1OC` (stereo partly drawn)?
SSB-PriA inh: -1.0

Results for COc1ccc(-c2csc(NC(=O)CS(=O)(=O)c3ccccc3)n2)cc1 ?
Sa ugtP lethal: 15.5; SSB-PriA inh: 3.4; RN4220 kill: 3.7

What do the screens show for `Cn1cccc1C(CNC(=O)c1ccc2ccccc2c1)N1CCCC1` (stereo not drawn)?
SSB-PriA inh: 22.0*

How did COc1ccc2nc3ccccc3nc2c1N do in these assays?
Sa ugtP lethal: -0.1; SSB-PriA inh: 48.1*; RN4220 kill: 8.7

What do the screens show for `O=C(NCc1ccc2c(c1)OCO2)c1ccc(=O)n(Cc2cccc(F)c2)n1`?
SSB-PriA inh: 5.0

How did CCc1ccccc1Sc1nccn2c(=O)n(CC(=O)NCc3ccc(OC)cc3)nc12 do in these assays?
SSB-PriA inh: -30.0

What do the screens show for `Cc1cccc(NC(=O)Cc2csc3nc(-c4ccc(F)cc4)cn23)c1`?
SSB-PriA inh: -4.0

Results for Cc1nnc(NC(=O)CSc2nccn2Cc2ccc3c(c2)OCO3)s1 ?
SSB-PriA inh: -4.0

How did Cc1nnsc1C(=O)Nc1nc(-c2ccccn2)cs1 do in these assays?
SSB-PriA inh: 135.5*

What do the screens show for `COc1nn(C)cc1C(=O)N1CCCCC(c2ccc(Cl)cc2)C1` (stereo not drawn)?
SSB-PriA inh: -5.0

How did O=C(CCSc1ccccc1)Nc1nc2c(cc3c4c(cccc42)CC3)s1 do in these assays?
SSB-PriA inh: 10.0

What do the screens show for `Cc1ccc(N2CCCS2(=O)=O)cc1NC(=O)C(=O)NC1CCCC1`?
SSB-PriA inh: -2.0

Results for CCC(C)(C)c1ccc(OC[C@@H](O)CN2CCOCC2)c(C(C)(C)CC)c1 ?
SSB-PriA inh: -5.0

Results for CSCCC(NC(=O)c1ccc(/C=C2/SC(=S)N(C)C2=O)cc1)C(=O)O (stereo not drawn) ?
SSB-PriA inh: -9.0
